{"source": "the supplement of paper PMC8728848", "binders": {"B1": {"name": "Tectonin 2 (Laccaria bicolor) (protein)", "chain": "MPWKGISGSLSRISAGSVTNVWGVNAANNIYRYTGDDAKPWVQIPGALTDIGAAADGTVWGVNAAGNIYRYVWDSNHWTQIKGALKRISAGSRTNVWGVNAGGAIYRYTGDDANPWVQIPGVLSDIGAGADGTVWGVNAAGEIYRYTGDQGDPNHWVKIPGALSAISAGIKTNVWGVNSANNIYTSTGDDKNPWLGIGGSLVDIGAGTDGVVWGVNAGGGIYRWIRD"}}, "test_in_all_cases": "glycan array binding signal (z-score within array); higher = stronger binding", "conditions_in_all_cases": "glycan notation: IUPAC condensed, linker removed", "key": {"[1]": {"target": "Fuc(a1-2)Gal(b1-3)GlcNAc(b1-2)Man(a1-3)[Fuc(a1-2)Gal(b1-3)GlcNAc(b1-2)Man(a1-6)]Man(b1-4)GlcNAc(b1-4)[Fuc(a1-6)]GlcNAc", "method_in_brief": "(§1)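 The Consortium for Functional Glycomics database supplied 3228 glycan arrays, of which those lacking an available protein sequence were dropped. The binding signal, a within-array Z-score, was averaged across arrays of the same protein sequence and across linkers. Negative scores can be read as non-binding.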"}, "Fuc(a1-2)Gal(b1-4)Glc6S": {"target": "Fuc(a1-2)Gal(b1-4)Glc6S", "method_in_brief": "as §1"}, "[2]": {"target": "Fuc(a1-2)[Gal(a1-3)]Gal(b1-4)GlcNAc(b1-2)Man(a1-3)[Fuc(a1-2)[Gal(a1-3)]Gal(b1-4)GlcNAc(b1-2)Man(a1-6)]Man(b1-4)GlcNAc(b1-4)GlcNAc", "method_in_brief": "as §1"}, "[3]": {"target": "Fuc(a1-2)[GalNAc(a1-3)]Gal(b1-4)GlcNAc(b1-2)Man(a1-3)[Fuc(a1-2)[GalNAc(a1-3)]Gal(b1-4)GlcNAc(b1-2)Man(a1-6)]Man(b1-4)GlcNAc(b1-4)GlcNAc", "method_in_brief": "as §1"}, "[4]": {"target": "Fuc(a1-2)[GalNAc(a1-3)]Gal(b1-4)[Fuc(a1-3)]GlcNAc", "method_in_brief": "as §1"}, "[5]": {"target": "Fuc(a1-3)[Gal(b1-4)]GlcNAc(b1-4)Gal(b1-4)[Fuc(a1-3)]GlcNAc(b1-4)Gal(b1-4)[Fuc(a1-3)]GlcNAc", "method_in_brief": "as §1"}, "[6]": {"target": "Fuc(a1-3)[Gal3S(b1-4)]GlcNAc6S", "method_in_brief": "as §1"}, "[7]": {"target": "Gal(a1-3)Gal(b1-3)[Fuc(a1-4)]GlcNAc(b1-2)Man(a1-3)[Gal(a1-3)Gal(b1-3)[Fuc(a1-4)]GlcNAc(b1-2)Man(a1-6)]Man(b1-4)GlcNAc(b1-4)GlcNAc", "method_in_brief": "as §1"}, "Gal(b1-3)GalNAc": {"target": "Gal(b1-3)GalNAc", "method_in_brief": "as §1"}, "[8]": {"target": "Gal(b1-3)GalNAc(a1-3)[Fuc(a1-2)]Gal(b1-4)Glc", "method_in_brief": "as §1"}, "[9]": {"target": "Gal(b1-3)GalNAc(b1-4)Gal(b1-4)Glc", "method_in_brief": "as §1"}, "[10]": {"target": "Gal(b1-3)GlcNAc(b1-2)Man(a1-3)[Gal(b1-3)GlcNAc(b1-2)Man(a1-6)]Man(b1-4)GlcNAc(b1-4)GlcNAc", "method_in_brief": "as §1"}, "[11]": {"target": "Gal(b1-3)[Fuc(a1-4)]GlcNAc", "method_in_brief": "as §1"}, "[12]": {"target": "Gal(b1-4)GlcNAc(b1-2)Man(a1-3)Man(b1-4)GlcNAc(b1-4)GlcNAc", "method_in_brief": "as §1"}, "[13]": {"target": "Gal(b1-4)GlcNAc(b1-2)[Gal(b1-4)GlcNAc(b1-4)]Man(a1-3)[Gal(b1-4)GlcNAc(b1-2)[Gal(b1-4)GlcNAc(b1-6)]Man(a1-6)]Man(b1-4)GlcNAc(b1-4)GlcNAc", "method_in_brief": "as §1"}, "[14]": {"target": "Gal(b1-4)GlcNAc(b1-2)[Gal(b1-4)GlcNAc(b1-4)]Man(a1-3)[GlcNAc(b1-4)][Gal(b1-4)GlcNAc(b1-2)Man(a1-6)]Man(b1-4)GlcNAc(b1-4)GlcNAc", "method_in_brief": "as §1"}, "[15]": {"target": "Gal(b1-4)GlcNAc(b1-3)Gal(b1-4)[Fuc(a1-3)GlcNAc(b1-6)]Gal(b1-4)Glc", "method_in_brief": "as §1"}, "Gal6S(b1-4)GlcNAc6S": {"target": "Gal6S(b1-4)GlcNAc6S", "method_in_brief": "as §1"}, "Glc(a1-6)Glc(a1-6)Glc": {"target": "Glc(a1-6)Glc(a1-6)Glc", "method_in_brief": "as §1"}, "Glc(b1-4)Glc": {"target": "Glc(b1-4)Glc", "method_in_brief": "as §1"}, "GlcA(b1-3)GlcNAc": {"target": "GlcA(b1-3)GlcNAc", "method_in_brief": "as §1"}, "[16]": {"target": "GlcNAc(a1-4)Gal(b1-4)GlcNAc(b1-3)Gal(b1-4)GlcNAc", "method_in_brief": "as §1"}, "[17]": {"target": "GlcNAc(a1-4)Gal(b1-4)GlcNAc(b1-3)Gal(b1-4)[Fuc(a1-3)]GlcNAc(b1-3)Gal(b1-4)[Fuc(a1-3)]GlcNAc", "method_in_brief": "as §1"}, "[18]": {"target": "GlcNAc(b1-2)Man(a1-3)[GlcNAc(b1-2)Man(a1-6)]Man(b1-4)GlcNAc(b1-4)[Fuc(a1-6)]GlcNAc", "method_in_brief": "as §1"}, "[19]": {"target": "GlcNAc(b1-2)[GlcNAc(b1-4)]Man(a1-3)[GlcNAc(b1-4)][GlcNAc(b1-2)Man(a1-6)]Man(b1-4)GlcNAc(b1-4)GlcNAc", "method_in_brief": "as §1"}, "GlcNAc(b1-3)Man": {"target": "GlcNAc(b1-3)Man", "method_in_brief": "as §1"}, "[20]": {"target": "GlcNAc(b1-3)[GlcNAc(b1-6)]GalNAc", "method_in_brief": "as §1"}, "Man(a1-3)[Man(a1-6)]Man": {"target": "Man(a1-3)[Man(a1-6)]Man", "method_in_brief": "as §1"}, "Man(a1-6)Man": {"target": "Man(a1-6)Man", "method_in_brief": "as §1"}, "[21]": {"target": "Neu5Ac(a2-3)Gal(b1-3)GalNAc(b1-3)Gal(a1-4)Gal(b1-4)Glc", "method_in_brief": "as §1"}, "[22]": {"target": "Neu5Ac(a2-3)Gal(b1-3)GalNAc(b1-4)[Neu5Ac(a2-3)]Gal(b1-4)Glc", "method_in_brief": "as §1"}, "[23]": {"target": "Neu5Ac(a2-3)Gal(b1-4)GlcNAc(b1-3)Gal(b1-4)[Fuc(a1-3)]GlcNAc", "method_in_brief": "as §1"}, "[24]": {"target": "Neu5Ac(a2-3)Gal(b1-4)[Fuc(a1-3)]GlcNAc(b1-3)GalNAc", "method_in_brief": "as §1"}, "[25]": {"target": "Neu5Ac(a2-6)Gal(b1-4)GlcNAc(b1-3)GalNAc", "method_in_brief": "as §1"}, "Neu5Ac(a2-6)GalNAc": {"target": "Neu5Ac(a2-6)GalNAc", "method_in_brief": "as §1"}, "Neu5Ac(a2-8)Neu5Ac": {"target": "Neu5Ac(a2-8)Neu5Ac", "method_in_brief": "as §1"}, "[26]": {"target": "Neu5Ac(a2-8)Neu5Ac(a2-8)Neu5Ac(a2-3)[GalNAc(b1-4)]Gal(b1-4)Glc", "method_in_brief": "as §1"}, "[27]": {"target": "Neu5Ac(a2-8)Neu5Ac(a2-8)Neu5Ac(a2-8)Neu5Ac(a2-3)[GalNAc(b1-4)]Gal(b1-4)Glc", "method_in_brief": "as §1"}, "[28]": {"target": "Neu5Ac9Ac(a2-6)Gal(b1-4)GlcNAc", "method_in_brief": "as §1"}}, "note": "The entries come from a sample that favours the strongest signals as a whole."}
{"binder": "B1", "values": [{"measurement": "glycan array binding signal (z-score)", "setting": "[1]", "value": -0.069}, {"measurement": "glycan array binding signal (z-score)", "setting": "Fuc(a1-2)Gal(b1-4)Glc6S", "value": -0.349}, {"measurement": "glycan array binding signal (z-score)", "setting": "[2]", "value": 9.62}, {"measurement": "glycan array binding signal (z-score)", "setting": "[3]", "value": -0.16}, {"measurement": "glycan array binding signal (z-score)", "setting": "[4]", "value": -0.145}, {"measurement": "glycan array binding signal (z-score)", "setting": "[5]", "value": -0.16}, {"measurement": "glycan array binding signal (z-score)", "setting": "[6]", "value": 0.299}, {"measurement": "glycan array binding signal (z-score)", "setting": "[7]", "value": -0.008}, {"measurement": "glycan array binding signal (z-score)", "setting": "Gal(b1-3)GalNAc", "value": -0.212}, {"measurement": "glycan array binding signal (z-score)", "setting": "[8]", "value": -0.46}, {"measurement": "glycan array binding signal (z-score)", "setting": "[9]", "value": -0.123}, {"measurement": "glycan array binding signal (z-score)", "setting": "[10]", "value": 0.354}, {"measurement": "glycan array binding signal (z-score)", "setting": "[11]", "value": -0.348}, {"measurement": "glycan array binding signal (z-score)", "setting": "[12]", "value": -0.226}, {"measurement": "glycan array binding signal (z-score)", "setting": "[13]", "value": -0.038}, {"measurement": "glycan array binding signal (z-score)", "setting": "[14]", "value": 0.732}, {"measurement": "glycan array binding signal (z-score)", "setting": "[15]", "value": -0.568}, {"measurement": "glycan array binding signal (z-score)", "setting": "Gal6S(b1-4)GlcNAc6S", "value": 2.71}, {"measurement": "glycan array binding signal (z-score)", "setting": "Glc(a1-6)Glc(a1-6)Glc", "value": -0.136}, {"measurement": "glycan array binding signal (z-score)", "setting": "Glc(b1-4)Glc", "value": -0.277}, {"measurement": "glycan array binding signal (z-score)", "setting": "GlcA(b1-3)GlcNAc", "value": 4.49}, {"measurement": "glycan array binding signal (z-score)", "setting": "[16]", "value": -0.238}, {"measurement": "glycan array binding signal (z-score)", "setting": "[17]", "value": 2.15}, {"measurement": "glycan array binding signal (z-score)", "setting": "[18]", "value": 0.258}, {"measurement": "glycan array binding signal (z-score)", "setting": "[19]", "value": -0.327}, {"measurement": "glycan array binding signal (z-score)", "setting": "GlcNAc(b1-3)Man", "value": -0.371}, {"measurement": "glycan array binding signal (z-score)", "setting": "[20]", "value": -0.21}, {"measurement": "glycan array binding signal (z-score)", "setting": "Man(a1-3)[Man(a1-6)]Man", "value": -0.426}, {"measurement": "glycan array binding signal (z-score)", "setting": "Man(a1-6)Man", "value": -0.438}, {"measurement": "glycan array binding signal (z-score)", "setting": "[21]", "value": 0.073}, {"measurement": "glycan array binding signal (z-score)", "setting": "[22]", "value": 2.34}, {"measurement": "glycan array binding signal (z-score)", "setting": "[23]", "value": 2.47}, {"measurement": "glycan array binding signal (z-score)", "setting": "[24]", "value": 2.62}, {"measurement": "glycan array binding signal (z-score)", "setting": "[25]", "value": 1.14}, {"measurement": "glycan array binding signal (z-score)", "setting": "Neu5Ac(a2-6)GalNAc", "value": -0.325}, {"measurement": "glycan array binding signal (z-score)", "setting": "Neu5Ac(a2-8)Neu5Ac", "value": -0.07}, {"measurement": "glycan array binding signal (z-score)", "setting": "[26]", "value": -0.445}, {"measurement": "glycan array binding signal (z-score)", "setting": "[27]", "value": 2.33}, {"measurement": "glycan array binding signal (z-score)", "setting": "[28]", "value": 0.77}]}
